Test results published in the supplement of paper PMC10338343.
± gives the standard deviation. The full ranking holds about 5,500 sequences; the median of “pre-steady-state target cleavage rate” is about 0.1, and the highest 2% start at about 0.64. The entries come from a sample that favours the highest values as a whole.

system: MIWI (PIWIL1) piRISC loaded with piRNA #2 (30 nt); assay: pre-steady-state target cleavage rate (min^-1); MIWI and MILI are mouse PIWI proteins and EfPiwi is from a freshwater sponge; tags in brackets are library labels; higher = faster piRNA-guided slicing of the target; details: guide: piRNA #2 5'p-UUAGGUAACCCAGUAGAUCCAGAGGAAUUC; auxiliary factor: 500 nM mouse GTSF1
In short: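 The pre-steady-state cleavage rate came from a burst-and-steady-state fit to pooled data from three Cleave-'n-Seq trials, in which uncleaved targets were sequenced and normalised to depth and to weakly complementary targets. Each reaction held 0.1 nM transcribed, DNA-blocked target RNA library and 1 nM active affinity-purified piRISC carrying one synthetic guide, with or without 500 nM GTSF1 partner protein, in HEPES–potassium acetate buffer at 33 °C for 0–8 or 0–960 min. k3 was capped at 0.0001 min^-1.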

Sequence | pre-steady-state target cleavage rate
CUUAACCCUGGAUCUACUGGGUUACCUAA | 0.326 ± 0.033
CUAUUCCUCUGAUCUACUGGGUUACCUAA | 0.395 ± 0.048
CUUAUCCUCUGGUUCUACUGGGUUACCUAA | 0.607 ± 0.047
CUUAUCCUCUGGAUCUACUGUGUUACCUAA | 0.722 ± 0.074
CUUAAGCUCUGCAUCUACUGGGUUAGCUAA | 0.182 ± 0.027
CUAUUCCUCUGGAUCUACUGGGUUACCAUAA | 0.553 ± 0.069
CAAUUCCUCUGGAUCUACUGGUGUUACCUAA | 0.0066 ± 0.0037
CAAUUCCUGUGGAUCUACUGGGUUACGUAA | 0.428 ± 0.075
CUUAUCCUCUGGAUCUACUGGGUUACCGUAA | 0.344 ± 0.063
CAAUUCCUCUGGAUCUACUGGGUUACCAUAA | 0.588 ± 0.078
CUAUUCCUCUGGAACUUCUGGGUUACCUAA | 0.299 ± 0.036
CUUUUCCUCUCGAUCUACUGGGUUACGUAA | 0.746 ± 0.034
CUUAUCCUCUGGAUCUACAGGGUUACCAAA | 0.237 ± 0.03
GAAUUCCUCUGGUUCUACUGGGUUUCCUAA | 0.923 ± 0.3
CUUAAGGACUGGAUCUACUGGGUUACCGUAA | 0.0402 ± 0.032
CUUUUCCUCUGCAUCUACUGGGAUACCUAA | 0.128 ± 0.018
CUAUUCCACUCGAUCUACUGGGUUACCUAA | 0.703 ± 0.037
CUAUUCCUCUCGAUCUUCUGGGUUACCUAA | 0.803 ± 0.07
GAAUUCCUCUGCAACUACUGGGUUACCUAA | 0.413 ± 0.048
CUUAAGUUCUGGAUCUACUGGGUUACCUAA | 0.274 ± 0.04
CUUAACCUCUCGAUCUACUGGGUUACCUUA | 0.373 ± 0.034
CAAUUCCUCUGGAUCUGCUGGGUUACCUAA | 0.641 ± 0.08
GAAUUCCUCUGGAUCUACUGGGUUAACUAA | 0.674 ± 0.059
GAAAUCCUCAGGAUCUACUGGGUUACCUAA | 0.446 ± 0.051

Sequence | pre-steady-state target cleavage rate
CUUUUCCUCUGGAUCUACUGCGUUAGCUAA | 0.142 ± 0.048
GAAUUCCUCUGGAUGUACUGGGUUACCUAA | 0.352 ± 0.045
GAAUACCUCUGGUUCUACUGGGUUACCUAA | 0.59 ± 0.052
GAAUUCCUCUGGAUCUUCUGGGAUACCUAA | 0.108 ± 0.018
GAAUUCCUCUGGAUACUACUGGGUUACCUAA | 0.373 ± 0.056
GAAUUCCACUGGAUCUACUGCGUUACCUAA | 0.744 ± 0.063
GAAUUCCUCUGGAUCUAGUGGGUUUCCUAA | 0.108 ± 0.019
CUUAUCCUCUGGAUCUACUGGGUUACGUUA | 0.469 ± 0.07
CUUUUCCUCAGGAUCUACUGGGUUAGCUAA | 0.133 ± 0.041
GAAUUCCUCUGGAUCUACUGGAGUUACCUAA | 0.00576 ± 0.0035
CUUAACCUCUGGUUCUACUGCGUUACCUAA | 0.754 ± 0.077
CAAUUCCUCUGGAACUACUGGGUUACCAAA | 0.289 ± 0.055
CUAUUCGUCUGGAUCUACUGGGUUACCAAA | 0.36 ± 0.064
CUUAUCCUCUGGAUUACUGGGUUACCUAA | 0.481 ± 0.04
CUUAUCCUCUGGAACUACUGGGUUACCUUA | 0.254 ± 0.03
CUUAUCCUCUCGAUGUACUGGGUUACCUAA | 0.498 ± 0.03
CUAUUCCUCUGGUUCUACUGGGUUACCUAA | 0.711 ± 0.043
CUAUUCCUCUGGAUCAACUGGGUUACCUAA | 0.44 ± 0.051
CUUAUCCUGACGAUCUACUGGGUUACCUAA | 0.0767 ± 0.014
CUUUUCCUCUGGAUCUUCUGGGAUACCUAA | 0.146 ± 0.022
CUUUUCCUCUGGUUCUACUGGGUUUCCUAA | 0.522 ± 0.19
CUUAACCUCUCGAUCUACUGCGUUACCUAA | 0.614 ± 0.057
CAAUUCCUCUGGAUCUACUGGGUUACGUAA | 0.598 ± 0.065
CUUAUCCUCUGGUUCUACUGCGUUACCUAA | 0.455 ± 0.04

Sequence | pre-steady-state target cleavage rate
CUUAUCCUCUGGAUCUACUGGAUUACCUAA | 0.402 ± 0.049
CUUAUCCACUGCAUCUACUGGGUUACCUAA | 0.314 ± 0.018
CUUAUCCUCUCGAUCUACUGGGUUACGUAA | 0.728 ± 0.046
CAAUUCCUCUGGAUAUACUGGGUUACCUAA | 0.724 ± 0.043
CAAUUCCUCUGGUUCUACUGGGUUACCUAA | 0.868 ± 0.05
CUUAUCCUCUGGAUCUACUGGGAUACCUAA | 0.302 ± 0.039
CAAUUCCUCAGGAUCUACUGCGUUACCUAA | 0.674 ± 0.071
CUUAACCUCUGGUUCUACUGGGUUACCUAA | 0.479 ± 0.042
CUUAACCUCUGGAUCUACUGGGUAUGCUAA | 0.0233 ± 0.0061
CAAUUCCUCUGGAUUCUACUGGGUUACCUAA | 0.473 ± 0.059
GAAUUCCUCUGGAUCUACUGAGGUUACCUAA | 0.00556 ± 0.0037
CUAUUCCUCUGGAUCUACUGGGUAACCUAA | 0.231 ± 0.042
GAAUUCCUGUGGAUCUACUGGGUUACGUAA | 0.637 ± 0.063
CUUUUCCUCUGGAUCUACUGCGUUACCUAA | 0.527 ± 0.057
CUAUUCCUCUGCUUCUACUGGGUUACCUAA | 0.516 ± 0.04
CUUAACCUCUGGAUCUAGUGGGUUACCAAA | 0.0597 ± 0.0073
GAAUUCCUCUGGAUCUGCUGGGUUACCUAA | 0.213 ± 0.044
CUUUACCUCUGGAUCUACUGGGUUUCCUAA | 0.167 ± 0.029
CAAUUCCUCAGGAUCUACUGGGUUACGUAA | 0.594 ± 0.058
CAAUUCCACUGGAACUACUGGGUUACCUAA | 0.408 ± 0.042
CAAUUCCACUGGAUCUACUGGGUUACGUAA | 0.419 ± 0.081
CUAUGCCUCUGGAUCUACUGGGUUACCUAA | 0.275 ± 0.037
CAAUUCCUCUUGAUCUACUGGGUUACCUAA | 0.866 ± 0.044
